Like-named read-outs stand apart in the source and are kept apart here. Among all 13,000 compounds or so, about 3,200 (25%) showed an effect of 50% or more. Some of the results follow.
System: P. falciparum stage V gametocytes
Design: BacTiter-Glo ATP luminescence viability of purified stage V gametocytes in 384-well plates, per cent inhibition versus DMSO
Details: 48 h, 5 µM, inhibitor

| Compound | % Inhibition [%] | % Inhibition (% Inhibition) [%] |
| --- | --- | --- |
| Cc1cc(N[C@@H](Cc2ccccc2)C(=O)NCc2cccs2)nc(NCCc2ccc(F)cc2)n1 [TCMDC-134787] | 66.5 |  |
| Cc1cc(C2CCN(CCCCNC(=O)c3ccc(NC(=O)c4ccc(Cl)cc4)cc3)CC2)c(C)cc1OCc1nccn1C [TCMDC-138326] | 1.081 |  |
| C[C@H](Cc1ccc(OCCNC[C@H](O)c2cccc(Cl)c2)cc1)NC[C@H](O)c1ccc(Cl)c(Cl)c1 [TCMDC-131547] | 69.99 |  |
| O=C(NCCNc1ccnc2cc(Cl)ccc12)c1ccccc1F [TCMDC-125232] | -18.32 |  |
| Fc1ccc(Nc2ccnc3cc(I)ccc23)c(Cl)c1 [TCMDC-138387] | 14.07 |  |
| Cc1cc2c(cc1C(F)(F)F)N(C(=O)Nc1cc(OCCN(C(C)C)C(C)C)cc(C(F)(F)F)c1)CC2 [TCMDC-140341] | -56.2 |  |
| Nc1nc(N)c2cc3ccc(OCc4ccccc4)cc3nc2n1 [TCMDC-137967] | 109.1 |  |
| Cn1ccnc1S(=O)(=O)CCNCc1ccc(-c2ccc3ncnc(Nc4ccc(OCc5cccc(F)c5)c(Cl)c4)c3c2)o1 [TCMDC-138564] | 21.76 |  |
| N#Cc1ccccc1N1CCN(C2CCC(NC(=O)c3n[nH]c4cc(C(F)(F)F)ccc34)CC2)CC1 (stereo not drawn) [TCMDC-134100] | -13.75 |  |
| O=C(NCCN1CCOCC1)c1ccc(CNC(=O)c2ccc(O)c(-c3ccc(Cl)c(Cl)c3)c2)cc1 [TCMDC-140852] | 5.208 |  |
| Cc1cccc2nc(-c3ccc(-c4cccc(CNCCNC(=O)c5ccnn5C)c4)cc3)[nH]c12.O=C(O)C(F)(F)F [TCMDC-133011] | 85.89 |  |
| N#Cc1cncc(-c2nc3c(N4CCC(N5CCCC5)CC4)cccc3n2CCNCc2ccccc2)c1 [TCMDC-133547] | 94.76 |  |
| C=CCOC(=O)N1CCC(CNCc2cccc(-c3ccc(-c4nc5cc(C(F)(F)F)ccc5[nH]4)cc3)c2)C1.O=C(O)C(F)(F)F (stereo not shown) [TCMDC-133042] | -7.537 |  |
| O=C(Nc1ccc2oc(-c3ccc(Br)cc3)nc2c1)c1ccc([N+](=O)[O-])o1 [TCMDC-123698] | 17.72 |  |
| NC(=NCCc1ccccc1Cl)c1ccc2ccccc2c1 [TCMDC-137524] | -3.713 |  |
| CC(C)C[C@@H](/C=N/N1CC(=O)NC1=O)NC(=O)[C@H](CC(C)C)NC(=O)c1ccc(OCCN2CCOCC2)cc1 [TCMDC-136200] | 6.414 |  |
| NC1=NC(c2ccccc2)(c2ccccc2)C(=O)N1Cc1ccccc1Br [TCMDC-136813] | -33.84 |  |
| O=C(/C=C/c1ccc(C(F)(F)F)cc1)NCCCCCN1CCCN(C(=O)Nc2ccc(Cl)c(Cl)c2)CC1 [TCMDC-136104] | -57.55 |  |
| N#Cc1ccc(Cn2ccc3c4c(N)nc(N)nc4ccc32)cc1 [TCMDC-137820] | 103.8 |  |
| COc1ccc2nccc([C@@H](O)CN3CCC(NC(=O)/C=C/c4ccc5cc(C)[nH]c5c4)CC3)c2c1 [TCMDC-141041] | -19.17 |  |
| O=C(NCCCN1CCCCC1)c1cccc(Nc2nccc(Nc3ccc(Oc4ccccc4)cc3)n2)c1 [TCMDC-138605] | -29.44 |  |
| COc1c(C2CCN(CCCCNC(=O)c3ccc(-c4ccc(Cl)cc4)cc3)CC2)ccc2c1C(C)(C)CCC2(C)C [TCMDC-135482] | 91.33 |  |
| CC1(C)N=C(N)N=C(N)C1c1ccc(Cl)c(Cl)c1 (stereo not drawn) [TCMDC-137491] | -1.127 |  |

| Compound | % Inhibition [%] | % Inhibition (% Inhibition) [%] |
| --- | --- | --- |
| COC(=O)c1cccc(CNCc2cccc(-c3cccc(-c4nc5cc(C(F)(F)F)ccc5[nH]4)c3)c2)c1.O=C(O)C(F)(F)F [TCMDC-132949] | 2.495 |  |
| CC(Cc1ccc(OCCN2CCN(c3ccccc3)CC2)cc1)NCC(O)c1cccc(Cl)c1F (stereo not shown) [TCMDC-131531] | 24.37 |  |
| Nc1nc(N)c2c(n1)CCc1cc(Br)ccc1-2 [TCMDC-125525] | 4.608 |  |
| CCOc1cc(Cc2cnc(N)nc2N)ccc1OC [TCMDC-137931] | 24.72 |  |
| c1ccc(Nc2nc(-c3ccccn3)cs2)nc1 [TCMDC-124275] | 108.4 |  |
| CN(C)c1cccc2c1nc(-c1ccc3c(c1)CCO3)n2CCNCc1ccccc1 [TCMDC-134062] | 5.243 |  |
| Nc1nc(N)c2nc(C3CC=CCC3)c(N)nc2n1 (stereo not shown) [TCMDC-141989] | 6.679 |  |
| CCCCCC(C)C(C)c1cc(O)c2c(c1)OC(C)(C)CC2=Cc1ccncc1 (stereo not shown) [TCMDC-131746] | -25.77 |  |
| O=C(Nc1ccc(CCNC2=NCCN2)cc1)Nc1ccc(CCNC2=NCCN2)cc1 [TCMDC-137205] | 10.33 |  |
| COc1ccc(C2N=C(N)N=C(N)N2OCc2ccccc2)cc1OC (stereo not shown) [TCMDC-131345] | 5.736 |  |
| O=C(Nc1ccc2nc(-c3ccccc3)[nH]c2c1)c1cc(-c2ccc3c(c2)OCCO3)n[nH]1 [TCMDC-134398] | 9.818 |  |
| O=C(N[C@H]1CCN(Cc2ccc(OCCN3CCNCC3)c(Cl)c2)C1)c1ccc(Cl)c(Cl)c1 [TCMDC-140274] | 104.1 |  |
| Cc1cc(-c2cccc3c(NC(=O)N4CCc5cc6nccc(N7CCN8CCC[C@H]8C7)c6cc54)cccc23)cc(C)n1 [TCMDC-139794] | -14.58 |  |
| O=C(NC1CCCCN(Cc2ccccc2O)C1)c1cccc(C(F)(F)F)c1 (stereo not shown) [TCMDC-141743] | 0.3319 |  |
| Cc1cc(N/N=C/c2ccccc2[N+](=O)[O-])c2cccc(C)c2n1 [TCMDC-142073] | -15.7 |  |
| O=S(=O)(Nc1cccc(CCN2CCC(N3CCCCC3)CC2)c1)c1cccc2cccnc12 [TCMDC-134074] | 50.45 |  |
| Cc1cc(NC(=O)c2cccs2)ccc1OC1CCN(Cc2ccccc2)C1 (stereo not shown) [TCMDC-133968] | -2.762 |  |
| COc1ccc(C2CC(=O)C3=C(C2)NC(C)=C(C(=O)OC(C)C)C3c2ccc(O)cc2)cc1OC (stereo not drawn) [TCMDC-125633] | 43.1 |  |
| Nc1nc(Nc2cccc(Cl)c2)ncc1C(=O)NCc1ccncc1 [TCMDC-135688] | 0.6434 |  |
| O=C(Nc1cccc(CN2CCCN(Cc3ccc(O)cc3)CC2)c1)c1ccc(Br)cc1 [TCMDC-141883] | 15.8 |  |
| COc1ccc(-n2ccnc2SCC(=O)Nc2cc(Cl)ccc2OC)c(OC)c1 [TCMDC-125135] | -9.787 |  |
| CCC1(CC)CN(c2ccccc2)c2ccc(O)cc2S(=O)(=O)C1CC(C)C (stereo not drawn) [TCMDC-137217] | -89.07 |  |
| COc1ccc2cc(C(=O)Nc3ccc4c(c3)CCN(C3CCC3)CC4)ccc2c1 [TCMDC-136082] | -6.595 |  |

| Compound | % Inhibition [%] | % Inhibition (% Inhibition) [%] |
| --- | --- | --- |
| FC(F)(F)c1ccc2nc(-c3cccc(-c4ccc(CNCc5ccccc5)cc4)c3)[nH]c2c1 [TCMDC-132712] | -50.86 |  |
| Nc1nc(N)c2c(ccc3[nH]c(-c4ccccc4Cl)nc32)n1 [TCMDC-137840] | 117.2 |  |
| CC(C)CNCc1ccc(-c2cccc(CN(C(=O)NC3CCCCC3)C3CCN(Cc4ccccc4)CC3)c2)cc1 [TCMDC-140628] | 92.69 |  |
| CCCCNC(=O)[C@H](CC1CCCCC1)NC(=O)c1ccc(O)c(-c2cccc(C(F)(F)F)c2)c1 [TCMDC-140812] | 31.87 |  |
| CCN1CCN(CCNc2c3ccccc3nc3ccccc23)CC1.Cl [TCMDC-137545] | 85.19 |  |
| N=c1n(CCN2CCCC2)c2ccccc2n1CC(O)c1ccc(Cl)c(Cl)c1 (stereo not shown) [TCMDC-124063] | 70.46 |  |
| CC(Cc1ccc(S(=O)(=O)N(C(C)C)C(C)C)cc1)NCC(O)c1cccc(C(F)(F)F)c1 (stereo not shown) [TCMDC-131526] | 19.58 |  |
| O=[N+]([O-])c1cccc(CNC2CCN(Cc3ccc(C(F)(F)F)cc3)CC2)c1 [TCMDC-141204] | -3.032 |  |
| Cc1cc(NC(=O)[C@H](CC2CCCCC2)Nc2ccc(C#N)c3ccccc23)ccc1F [TCMDC-136627] | 3.721 |  |
| CN(Cc1ccccc1)C(=O)c1nn(CCCN2CCC(N3CCCC3)CC2)cc1-c1ccc(Cl)c(Cl)c1 [TCMDC-141730] | 45.58 |  |
| CCOC(=O)c1c[nH]c2c(ccc3ccccc32)c1=O [TCMDC-123857] | 33.13 |  |
| COc1cc2nc(NCCn3cccn3)nc(NCCc3ccccc3)c2cc1OC [TCMDC-135472] | 50.26 |  |
| COc1ccccc1N(C)CCNc1cc(C)nc(Nc2ccccc2)n1 [TCMDC-133455] | -20.01 |  |
| O=C(NC1CCC(CN2CCC(c3c[nH]c4ccccc34)CC2)CC1)c1cc2ccccc2s1 (stereo not shown) [TCMDC-139710] |  | -31.58 |
| CN(C)C1CCN(Cc2ccc(N3CCN(Cc4cccc5[nH]ccc45)CC3)nc2)CC1 [TCMDC-125091] | 12.57 |  |
| Cc1ncsc1CCN1C(=O)CC2(C1=O)C(=O)N(Cc1ccccc1)c1ccc(Cl)cc12 (stereo not drawn) [TCMDC-136701] | 2.069 |  |
| CCOc1ccc2nc(NC(=O)c3csnn3)sc2c1 [TCMDC-125075] | 43.02 |  |
| Cc1cc(OCCCN2CCCCC2C)ccc1NC(=O)COc1ccc(Cl)cc1C(=O)c1cc(Cl)cc(C#N)c1 (stereo not shown) [TCMDC-134727] | 73.35 |  |
| CCc1nc(N)nc(N)c1-c1ccc(C(C)C)cc1 [TCMDC-137368] | 11.22 |  |
| CN(CCCNc1ccc(C(=O)Nc2ccc(C(F)(F)F)cc2)cc1[N+](=O)[O-])Cc1ccccc1 [TCMDC-125682] | -31.17 |  |
| O=C(NC1CCC(CN2CCC(c3c[nH]c4ccccc34)CC2)CC1)c1cc2ccccc2s1 (stereo not shown) [TCMDC-139722] |  | 56.81 |

Source: paper PMC4552634, “A New Set of Chemical Starting Points with Plasmodium falciparum Transmission-Blocking Potential for Antimalarial Drug Discovery” (PLoS ONE, 2015)
